Measured values: paper PMC7819943, “Rice protein-binding microarrays: a tool to detect cis-acting elements near promoter regions in rice”
Whole data set: some 68,000 sequences, median “fluorescence intensity (a.u.)” near 9,100, cut for the highest 2% near 16,000. For the sample, the highest values were picked, then their nearest neighbours and some sequences at random.

target: OsWRKY34 (Oryza sativa, UniProt Q0JBA9 1-250); assay: protein-binding microarray (RPBM); PBS, 2% BSA, 51.3 ng/ul salmon testes DNA, 50 uM zinc acetate, 200 nM TF, 25 C, 1 h; high values mean tight binding; settings: protein: recombinant; tags: N-terminal polyhistidine and DsRed monomer fusion (pET32a); label: CyDye5-dUTP incorporated in the synthesized complementary strand; 3' TTTTT single-stranded linker to array surface; dsDNA, one strand shown
Sequence (Q0JBA9 entry or part of it): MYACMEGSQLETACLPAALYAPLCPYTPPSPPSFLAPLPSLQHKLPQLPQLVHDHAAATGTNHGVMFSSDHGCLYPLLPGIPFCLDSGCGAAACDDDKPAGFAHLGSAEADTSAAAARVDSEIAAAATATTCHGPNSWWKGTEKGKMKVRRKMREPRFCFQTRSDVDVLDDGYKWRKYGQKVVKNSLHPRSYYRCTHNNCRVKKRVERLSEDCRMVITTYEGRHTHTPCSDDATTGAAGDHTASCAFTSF
Method in brief: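 The binding signal for each feature is its fluorescence intensity in arbitrary units. An Axon 4000B scanner was used to read a custom Agilent array that had been made double-stranded with Cy5-dUTP primer extension, blocked with 2% BSA, incubated at 25 °C for 1 h with 200 nM protein in PBS, 2% BSA, salmon testes DNA and 50 µM zinc acetate, and washed. The protein was an N-terminal polyhistidine–DsRed transcription factor fusion from E. coli BL21-CodonPlus, purified on Ni–NTA.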

First: TTCATTCATATGGTGTAACTTTTTGTCGCTGTAGGATCGCCGGAGTCACCTAGTGCAG
Second: CTTGCTGCCTGGATTTCTCCCTGTTTGCTCCCTGACGGAGCGGAGTCACCTAGTGCAG
The binding signal of the first is lower: 8130 fluorescence intensity (a.u.) for the first, 9470 fluorescence intensity (a.u.) for the second.

First: TCCGTGACTATGCTTCTTCTTTTCTTTAATTTTCACCAGACGGAGTCACCTAGTGCAG
Second: AATCAGATGGAGAGTTGGTTATATGGGTGTTTGGAGAGTTCGGAGTCACCTAGTGCAG
The binding signal of the first is higher: 8750 fluorescence intensity (a.u.) for the first, 8410 fluorescence intensity (a.u.) for the second.

Going from “ATCTCCAAAATCAGTTTAACATCGCCTAATCCACGTCGGTCGGAGTCACCTAGTGCAG” to “TTTGCGTCGCCTTTCATTTTGGATGTTTCAATTTGAATACCGGAGTCACCTAGTGCAG”, the binding signal rises from 8820 fluorescence intensity (a.u.) to 10400 fluorescence intensity (a.u.).

Going from “GGAGCGCTGGGAGGAAGGGCGTAGGGAGGGAGGGGTGAGGCGGAGTCACCTAGTGCAG” to “GTTGCGGGGTGGGTGGTGGCGTTGCGGGAGGAGGAGGGAGCGGAGTCACCTAGTGCAG”, the binding signal rises from 11600 fluorescence intensity (a.u.) to 23100 fluorescence intensity (a.u.).

Going from “GGACGGCGGCGAGCGGCGAGGAGGAGGCGGGGAGGTGGGACGGAGTCACCTAGTGCAG” to “GGAGGAGGGGCGGCGGAGCGGGTGGTGGGGAGGCGACATGCGGAGTCACCTAGTGCAG”, the binding signal rises from 9580 fluorescence intensity (a.u.) to 17900 fluorescence intensity (a.u.).

First: GTTTTGTTGGGTCGGCGGCGGCGGGTGAGAGTGGAGAATGCGGAGTCACCTAGTGCAG
Second: CGTTTGTTGGGTGCGGCGGGCGGGGAGGAGCTCGTGAATGCGGAGTCACCTAGTGCAG
The binding signal of the first is lower: 12900 fluorescence intensity (a.u.) for the first, 19600 fluorescence intensity (a.u.) for the second.

Compared with “GGCGAAGTGGTGGGTGCGTTGGGGCGAGGCGGAGCGGTGGCGGAGTCACCTAGTGCAG”, “GAGCGCGCGCGTTGGGCGGGAGGGGTTTGGTTGGTGAGCGCGGAGTCACCTAGTGCAG” is higher in binding signal: 8050 fluorescence intensity (a.u.) for the first, 11800 fluorescence intensity (a.u.) for the second.

First: GCGCGGCGTTGTTGGGTGTGTTCGTGAATCGGGCGGGATGCGGAGTCACCTAGTGCAG
Second: GTGGGGTGGGTGAGCGGGATGCGGGGCTTAGGCGGGGAAGCGGAGTCACCTAGTGCAG
The binding signal of the first is lower: 10500 fluorescence intensity (a.u.) for the first, 16500 fluorescence intensity (a.u.) for the second.

Going from “GGTGGAGGAGGTGGGCGGGGAAAGCGGCGACGTGAGGCGGCGGAGTCACCTAGTGCAG” to “CTGGGGAGGGCGACGGCGCAGTGCGGGGTGGACGGGAGCGCGGAGTCACCTAGTGCAG”, the binding signal falls from 14400 fluorescence intensity (a.u.) to 8270 fluorescence intensity (a.u.).

First: CTAATCCCCTCTAGCTAGCCTCTTTTTTCTCCATTTGTTTCGGAGTCACCTAGTGCAG
Second: GCCGCCGCCGCCGCCCGCGCCGATCCCCATCCATCCCGCACGGAGTCACCTAGTGCAG
The binding signal of the first is higher: 11100 fluorescence intensity (a.u.) for the first, 8970 fluorescence intensity (a.u.) for the second.

Going from “GGGATGTCTTGGCTTTTTTTTTTTCTTCACCGAGCAATCGCGGAGTCACCTAGTGCAG” to “GGTTAGAGATACATACATATTATACCTGATTCACCTCACTCGGAGTCACCTAGTGCAG”, the binding signal falls from 13400 fluorescence intensity (a.u.) to 8060 fluorescence intensity (a.u.).

Compared with “CTTCTTCGATCTCCGGCAATCGCTCCATCGATCGGCGCTTCGGAGTCACCTAGTGCAG”, “TTTTTTCTGTAAGGTGTCATATTTCTTCAATTGATGGATACGGAGTCACCTAGTGCAG” is lower in binding signal: 8370 fluorescence intensity (a.u.) for the first, 8340 fluorescence intensity (a.u.) for the second.

Compared with “GGCTTCAGTATGAATTCTTACACAACCGTTGGTGTGCTACCGGAGTCACCTAGTGCAG”, “ACCCTCGGACCGGTTTTTTTACTATGCCTCAAACATGTTCCGGAGTCACCTAGTGCAG” is higher in binding signal: 9250 fluorescence intensity (a.u.) for the first, 9800 fluorescence intensity (a.u.) for the second.

First: ATCCCTCTGGTCGTCTCCTACCTCTCGGTTTCTTCACCCTCGGAGTCACCTAGTGCAG
Second: TTTTTTCGGTCTCGGTATCGGTCTTTTCGGTTCGATCTTACGGAGTCACCTAGTGCAG
The binding signal of the first is higher: 14600 fluorescence intensity (a.u.) for the first, 8400 fluorescence intensity (a.u.) for the second.

Compared with “GCGGCTGGGGTTGCGGTGCAATCTGGGGCGGGGATGCGAACGGAGTCACCTAGTGCAG”, “ATCACGGAGGAGGCGTTCGGGGAGGGAGGGTGGGGCGCGCCGGAGTCACCTAGTGCAG” is higher in binding signal: 17100 fluorescence intensity (a.u.) for the first, 24400 fluorescence intensity (a.u.) for the second.

Compared with “CGTACTGGGCTGGGCTGGGCTGGGATTCAACCGAACGGGGCGGAGTCACCTAGTGCAG”, “GCGGCGTTGCGGATGGGGACGGGGACGGGGACGGCGGCGACGGAGTCACCTAGTGCAG” is lower in binding signal: 20400 fluorescence intensity (a.u.) for the first, 10400 fluorescence intensity (a.u.) for the second.

Going from “GTAGGGGCGGGAGGGGAGGCGTGGTGGCGCCGGGCCGGCGCGGAGTCACCTAGTGCAG” to “GTGGGGCGGTGGCTGCTGCATTGCATTGGGCGGGAGAGATCGGAGTCACCTAGTGCAG”, the binding signal rises from 14900 fluorescence intensity (a.u.) to 17200 fluorescence intensity (a.u.).

Compared with “AAGTGCTCGATCGGGAGCGGTGGTGGTGGTGGGGAGAGAGCGGAGTCACCTAGTGCAG”, “ACGGTGCCGAACGAGCTTGGGGATGGGGACGGCGGCGGGGCGGAGTCACCTAGTGCAG” is lower in binding signal: 11300 fluorescence intensity (a.u.) for the first, 10200 fluorescence intensity (a.u.) for the second.

Compared with “ACTAGTGGGCTGCTTGGGTGGGGAGCCCGGGCCGGCAGATCGGAGTCACCTAGTGCAG”, “CACTATCGGCAGTGCAGCCGGCGGCTGGGGCGGGGAGTACCGGAGTCACCTAGTGCAG” is lower in binding signal: 12000 fluorescence intensity (a.u.) for the first, 9540 fluorescence intensity (a.u.) for the second.

First: GGTGGCGGTTGCGGGTGGAGGGCCGCGGCGGTGCGACGAACGGAGTCACCTAGTGCAG
Second: GGCCGGCGGGTGGCCGGGTGGGGAGGAGGTCGGCAGGGCGCGGAGTCACCTAGTGCAG
The binding signal of the first is lower: 8480 fluorescence intensity (a.u.) for the first, 9780 fluorescence intensity (a.u.) for the second.

Compared with “CAATTTCCATGGTTTTCTTAGCATTCTCGTCTCTAGTATTCGGAGTCACCTAGTGCAG”, “AAACCCTAGCTCCGGATTCTTCTCCTCTCCTCCTTTCTTCCGGAGTCACCTAGTGCAG” is lower in binding signal: 9610 fluorescence intensity (a.u.) for the first, 8070 fluorescence intensity (a.u.) for the second.
